This note sets out measurements from PubChem BioAssay (EPA / NIEHS).

In general, AC50 refers to the concentration at which the activity in the assay is half-maximal.

A short description of assay [1]: ATG_DR4_LXR_CIS: Attagene CIS-FACTORIAL HepG2 Assay for human Liver X Receptor (LXR), DR4 submotif (AID 2282929). To be noted: HepG2 Attagene DR4 cis-reporter, mRNA transcription; AC50: actives raise or lower the signal unless noted; outcome: actives raise or lower the signal unless noted. The procedure, abridged: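 HepG2 cells transiently transfected with cis-promoter-driven multiplexed reporter units (DR4 element) were dosed for 24 h. Reporter mRNA was quantified by RT-PCR, fluorescent primer extension, HpaI digestion and capillary electrophoresis; bidirectional fitting versus DMSO baseline.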

Assay [2] deals with Aryl hydrocarbon receptor (Homo sapiens) (UniProt P35869). Description: ATG_Ahr_CIS: Attagene CIS-FACTORIAL HepG2 Assay for human Aryl Hydrocarbon Receptor (Ahr) (AID 2282930). To be noted: HepG2 AhR cis-factorial reporter transcription; actives raise or lower the signal. The procedure, abridged: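 HepG2 cells transiently transfected with cis-element-driven multiplexed reporter transcription units; endogenous transcription factor activity measured as reporter mRNA 24 h after dosing. RT-PCR, 6-FAM labelling, HpaI digestion, capillary electrophoresis; bidirectional fitting versus DMSO baseline.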
Chain of Aryl hydrocarbon receptor (Homo sapiens) (P35869 whole entry, looked up): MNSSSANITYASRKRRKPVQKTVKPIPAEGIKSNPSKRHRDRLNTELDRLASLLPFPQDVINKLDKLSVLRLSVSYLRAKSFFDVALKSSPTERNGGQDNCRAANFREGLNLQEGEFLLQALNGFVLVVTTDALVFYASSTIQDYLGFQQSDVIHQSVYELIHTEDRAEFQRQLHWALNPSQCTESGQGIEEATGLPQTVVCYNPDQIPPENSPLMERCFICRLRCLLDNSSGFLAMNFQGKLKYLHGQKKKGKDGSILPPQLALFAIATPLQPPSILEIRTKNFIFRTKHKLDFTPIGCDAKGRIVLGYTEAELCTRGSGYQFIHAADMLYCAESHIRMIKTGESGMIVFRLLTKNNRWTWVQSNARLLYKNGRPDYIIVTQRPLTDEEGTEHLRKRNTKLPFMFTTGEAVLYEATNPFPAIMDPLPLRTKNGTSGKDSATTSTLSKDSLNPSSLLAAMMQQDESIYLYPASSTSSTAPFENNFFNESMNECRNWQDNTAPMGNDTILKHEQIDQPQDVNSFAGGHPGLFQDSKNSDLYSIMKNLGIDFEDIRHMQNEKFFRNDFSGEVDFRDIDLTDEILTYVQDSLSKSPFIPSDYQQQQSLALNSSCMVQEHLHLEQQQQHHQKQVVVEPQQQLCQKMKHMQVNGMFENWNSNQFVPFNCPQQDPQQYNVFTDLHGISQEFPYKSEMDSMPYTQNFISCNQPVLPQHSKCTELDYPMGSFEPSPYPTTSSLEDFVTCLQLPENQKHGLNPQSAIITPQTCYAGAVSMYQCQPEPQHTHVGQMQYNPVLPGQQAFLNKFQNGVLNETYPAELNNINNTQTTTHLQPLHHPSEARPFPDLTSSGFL

A short description of assay [3]: ATG_AP_1_CIS: Attagene CIS-FACTORIAL HepG2 Assay for human Activator Protein 1 (AP-1) (AID 2282931). To be noted: HepG2 Attagene cis-factorial AP-1 reporter mRNA; actives raise or lower the signal. The method in brief: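 HepG2 cells transiently transfected with cis-element-driven multiplex reporter units; 24 h compound exposure. Reporter mRNA quantified by RT-PCR, FAM-labelled fragments resolved by capillary electrophoresis; bidirectional fit versus DMSO baseline.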

The nature of assay [4]: ATG_AP_2_CIS: Attagene CIS-FACTORIAL HepG2 Assay for human Activator Protein 2 (AP-2) (AID 2282932). The note with it: HepG2 AP-2 cis-reporter, Attagene transcription factor profiling; AC50: actives raise or lower the signal unless noted; outcome: actives raise or lower the signal unless noted. The method in brief: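 Cells (HepG2) transfected with promoter-driven reporter constructs, treated 24 h. Total RNA reverse-transcribed, reporter cDNA PCR-amplified, FAM-labelled by primer extension, digested, resolved by capillary electrophoresis. Activity fitted both directions versus DMSO.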

A short description of assay [5]: ATG_BRE_CIS: Attagene CIS-FACTORIAL HepG2 Assay for human Bone Morphogenetic Protein (BMP) Response Element (BRE) (AID 2282933). To be noted: HepG2 BMP response element reporter, Attagene transcription factor profiling; actives raise or lower the signal. The method in brief: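 Fluorescence-labelled reporter cDNA fragments, separated by capillary electrophoresis, gave the signal for this component of a 52-readout multiplex. HepG2 cells were transfected, exposed to chemicals for 24 h, and compared with DMSO using bidirectional fitting.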

Assay [6] concerns the target Retinoic acid receptor alpha (Homo sapiens) (UniProt P10276). Description: ATG_DR5_RAR_CIS: Attagene CIS-FACTORIAL HepG2 Assay for human Retinoic Acid Receptor Alpha (RARE), DR5 submotif (AID 2282934). To be noted: HepG2 Attagene cis-factorial RARE DR5 reporter, mRNA; actives raise or lower the signal. The method in brief: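 HepG2 cells transiently transfected with multiplexed reporter units under cis (DR5 RARE) promoters, so endogenous transcription factor activity is measured. After 24 h compound exposure, reporter mRNA is quantified by RT-PCR with fluorescent labelling and capillary electrophoresis; bidirectional fitting versus DMSO.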

Assay [7] deals with Transcription factor E2F1 (Homo sapiens) (UniProt Q01094). Description: ATG_E2F_CIS: Attagene CIS-FACTORIAL HepG2 Assay for human E2F Transcription Factor 1 (AID 2282935). The note with it: HepG2 Attagene cis-reporter, E2F reporter RNA transcripts; actives raise or lower the signal. The method in brief: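 First, HepG2 cells were transfected with reporter transcription units. Next, they were dosed for 24 h. Then RNA was isolated, converted to cDNA, PCR-amplified, FAM-labeled, HpaI-digested and analyzed by capillary electrophoresis.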
Chain of Transcription factor E2F1 (Homo sapiens) (Q01094 whole entry, looked up): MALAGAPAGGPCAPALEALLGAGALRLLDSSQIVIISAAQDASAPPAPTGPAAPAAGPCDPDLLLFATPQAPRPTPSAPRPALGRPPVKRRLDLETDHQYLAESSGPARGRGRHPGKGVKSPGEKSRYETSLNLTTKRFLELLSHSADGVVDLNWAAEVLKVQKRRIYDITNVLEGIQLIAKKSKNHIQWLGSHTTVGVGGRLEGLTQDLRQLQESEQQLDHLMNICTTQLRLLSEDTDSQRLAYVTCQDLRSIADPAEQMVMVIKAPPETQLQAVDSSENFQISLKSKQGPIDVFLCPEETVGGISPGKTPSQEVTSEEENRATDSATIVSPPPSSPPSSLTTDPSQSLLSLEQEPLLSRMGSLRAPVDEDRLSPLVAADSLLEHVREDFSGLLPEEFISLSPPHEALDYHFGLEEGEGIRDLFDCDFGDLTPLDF

A short description of assay [8]: ATG_E_Box_CIS: Attagene CIS-FACTORIAL HepG2 Assay for human Enhancer Box (E-box) (AID 2282936). The note with it: HepG2 E-box cis-reporter transcription, actives raise or lower the signal. The method in brief:
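Endogenous transcription factor activity was sensed in human HepG2 liver cells through transfected cis-promoter reporter units. After 24 h of dosing, total RNA was reverse-transcribed and reporter cDNA resolved by capillary electrophoresis.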

Assay [9] can be described thus: ATG_M_61_CIS: Attagene CIS-FACTORIAL HepG2 Assay for M61 Transcription Factor (Internal Marker) (AID 2282937). The note with it: HepG2 Attagene CIS-FACTORIAL M61 internal marker reporter; actives raise or lower the signal. The method in brief:
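HepG2 cells transiently transfected with cis-element-driven multiple reporter transcription units, dosed for 24 h. Reporter mRNA measured by RT-PCR, 6-FAM primer-extension labelling, HpaI digestion and capillary electrophoresis; bidirectional fit versus DMSO baseline.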

Assay [10] in a line: ATG_EGR_CIS: Attagene CIS-FACTORIAL HepG2 Assay for human Early Growth Response 1 (EGR1) (AID 2282938). To be noted: HepG2 Attagene CIS-FACTORIAL EGR reporter mRNA; actives raise or lower the signal. The method in brief:
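HepG2 cells transiently transfected with cis-promoter-driven multiplexed reporter transcription units; reporter mRNA measured 24 h after compound dosing by RT-PCR, 6-FAM primer extension, HpaI digestion and capillary electrophoresis. Bidirectional fit versus DMSO baseline.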

The nature of assay [11]: ATG_M_19_CIS: Attagene CIS-FACTORIAL HepG2 Assay for M19 Transcription Factor (Internal Marker) (AID 2282939). To be noted: HepG2 Attagene CIS-FACTORIAL M19 internal marker reporter; actives raise or lower the signal. The method in brief:
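HepG2, MRTU transient transfection, 24 h dosing. Total RNA → RT-PCR → 6-FAM primer extension → HpaI digest → CE fluorescence. Bidirectional curve fit, DMSO negative control.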

The nature of assay [12]: ATG_ERE_CIS: Attagene CIS-FACTORIAL HepG2 Assay for Estrogen Response Element (ERE) (AID 2282940). To be noted: HepG2 ERE cis-reporter, Attagene RNA transcript; actives raise or lower the signal. The method in brief:
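After a 24 h chemical treatment, RNA from reporter-transfected HepG2 cells is reverse-transcribed, PCR-amplified and fluorescently labelled. Fragments separated by capillary electrophoresis give reporter signal; DMSO serves as negative control.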

Assay [13] is described as follows: ATG_Ets_CIS: Attagene CIS-FACTORIAL HepG2 Assay for human Erythroblast Transformation Specific (ETS) (AID 2282941). The note with it: HepG2 ETS cis-reporter transcription; AC50: actives raise or lower the signal unless noted; outcome: actives raise or lower the signal unless noted. The procedure, abridged: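 RT-PCR/capillary electrophoresis fluorescence read-out of reporter mRNA; HepG2 transient multi-reporter transfection; 24 h compound exposure; gain or loss of signal fitted bidirectionally relative to DMSO.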

Assay [14] concerns the target Hepatocyte nuclear factor 3-beta (Homo sapiens) (UniProt Q9Y261). Description: ATG_FoxA2_CIS: Attagene CIS-FACTORIAL HepG2 Assay for human Forkhead box A2 (FOXA2) (AID 2282942). To be noted: HepG2 cis-reporter transcription factor activity, 24 h; actives raise or lower the signal. The procedure, abridged: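 HepG2 cells transiently transfected with multiple cis-regulated reporter transcription units, dosed for 24 h. Reporter mRNA measured by RT-PCR, 6-FAM labelling, HpaI digestion and capillary electrophoresis; bidirectional fitting against DMSO baseline.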

Assay [15] is described as follows: ATG_FoxO_CIS: Attagene CIS-FACTORIAL HepG2 Assay for human Forkhead box O (FoxO) (AID 2282943). The note with it: HepG2 Attagene cis-reporter, FoxO element, mRNA; actives raise or lower the signal. The method in brief:
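HepG2 cells transiently transfected with cis-promoter-driven multiple reporter transcription units; 24 h after chemical dosing, reporter mRNA quantified by RT-PCR, fluorescent primer extension, HpaI digestion and capillary electrophoresis. Bidirectional fitting versus DMSO baseline.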

Assay [16] can be described thus: ATG_GATA_CIS: Attagene CIS-FACTORIAL HepG2 Assay for human GATA Binding Protein (AID 2282944). To be noted: HepG2 GATA cis-element reporter, Attagene multiplex mRNA; actives raise or lower the signal. The procedure, abridged: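 Cells: HepG2, transiently transfected with cis-regulated reporter transcription units. Exposure: 24 h. Detection: RT-PCR plus capillary electrophoresis of FAM-labeled fragments. Analysis: bidirectional, DMSO as baseline.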

Assay [17] is described as follows: ATG_GLI_CIS: Attagene CIS-FACTORIAL HepG2 Assay for human Zinc Finger Protein GLI1 (AID 2282945). To be noted: HepG2, Attagene cis-factorial reporter mRNA, GLI element; actives raise or lower the signal. The method in brief: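 HepG2 cells transiently transfected with cis-promoter multiplexed reporter units report endogenous transcription factor activity. After 24 h chemical exposure, reporter mRNA was quantified by RT-PCR, 6-FAM labelling, HpaI digestion and capillary electrophoresis, with bidirectional fitting against DMSO.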

Assay [18] has as its target Bile acid receptor (Homo sapiens) (UniProt Q96RI1). Description: ATG_IR1_CIS: Attagene CIS-FACTORIAL HepG2 Assay for human Nuclear Receptor Subfamily 1 Group H Member 4 (NR1H4), IR1 submotif (AID 2282946). To be noted: IR1 reporter transcription, actives raise or lower the signal. The method in brief:
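Readout: reporter transcript levels by RT-PCR with fluorescent capillary electrophoresis, from HepG2 cells transiently transfected with multiplexed cis-regulated reporters and dosed 24 h. Gain- or loss-of-signal fitted versus DMSO negative control.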

Assay [19] can be described thus: ATG_ISRE_CIS: Attagene CIS-FACTORIAL HepG2 Assay for human Interferon Regulatory Factor 1 (IRF1) binding to an Interferon-Stimulated Response Element (ISRE) (AID 2282948). The note with it: HepG2 ISRE cis-reporter (Attagene), mRNA transcription readout; actives raise or lower the signal. The method in brief: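 Read-out: fluorescent RT-PCR products resolved by capillary electrophoresis, reporting endogenous transcription factor activity via ISRE-driven reporter mRNA in transfected HepG2 cells dosed for 24 h; gain or loss fitted relative to DMSO.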

Assay [20] in a line: ATG_GRE_CIS: Attagene CIS-FACTORIAL HepG2 Assay for human Glucocorticoid Response Elements (GRE) (AID 2282947). The note with it: HepG2 GRE cis-reporter, Attagene multiplex mRNA; AC50: actives raise or lower the signal unless noted; outcome: actives raise or lower the signal unless noted. The method in brief: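 Cells (HepG2) bearing transfected cis-promoter reporter transcription units were treated with chemical for 24 hours. Reporter mRNA was measured via RT-PCR with capillary electrophoresis, and activity was fitted in both directions relative to DMSO.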

Activity calls are given as the source filed them. How the source made its calls: active means hit-call score of the fitted dose curve at least 0.9, where 1 is the maximum; inactive means score below 0.9.

Chain of Hepatocyte nuclear factor 3-beta (Homo sapiens) (Q9Y261 whole entry, looked up): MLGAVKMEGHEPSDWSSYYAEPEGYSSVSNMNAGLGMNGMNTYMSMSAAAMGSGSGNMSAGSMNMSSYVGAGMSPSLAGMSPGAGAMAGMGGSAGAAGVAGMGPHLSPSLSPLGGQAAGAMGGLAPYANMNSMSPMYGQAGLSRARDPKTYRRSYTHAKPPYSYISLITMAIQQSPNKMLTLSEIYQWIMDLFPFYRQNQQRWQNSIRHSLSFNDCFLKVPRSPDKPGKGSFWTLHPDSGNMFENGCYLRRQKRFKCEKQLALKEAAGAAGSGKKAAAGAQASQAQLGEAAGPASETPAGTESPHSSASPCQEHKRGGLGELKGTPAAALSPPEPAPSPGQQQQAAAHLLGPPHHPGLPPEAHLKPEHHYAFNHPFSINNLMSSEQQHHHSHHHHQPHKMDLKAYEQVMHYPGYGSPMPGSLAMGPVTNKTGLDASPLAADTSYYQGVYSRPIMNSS
Chain of Bile acid receptor (Homo sapiens) (Q96RI1 whole entry, looked up): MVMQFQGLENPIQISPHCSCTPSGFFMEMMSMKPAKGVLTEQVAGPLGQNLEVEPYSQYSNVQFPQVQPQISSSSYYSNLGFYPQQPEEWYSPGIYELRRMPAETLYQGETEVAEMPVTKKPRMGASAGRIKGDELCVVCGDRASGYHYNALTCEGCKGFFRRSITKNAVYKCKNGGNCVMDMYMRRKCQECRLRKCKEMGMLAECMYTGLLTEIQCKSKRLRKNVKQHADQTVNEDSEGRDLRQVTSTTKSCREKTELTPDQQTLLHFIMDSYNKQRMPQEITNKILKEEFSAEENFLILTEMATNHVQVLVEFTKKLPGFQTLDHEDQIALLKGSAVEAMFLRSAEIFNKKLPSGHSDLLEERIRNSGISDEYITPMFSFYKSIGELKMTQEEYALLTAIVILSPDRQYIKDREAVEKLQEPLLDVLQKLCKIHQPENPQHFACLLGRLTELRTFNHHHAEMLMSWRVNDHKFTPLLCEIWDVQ
Chain of Retinoic acid receptor alpha (Homo sapiens) (P10276 whole entry, looked up): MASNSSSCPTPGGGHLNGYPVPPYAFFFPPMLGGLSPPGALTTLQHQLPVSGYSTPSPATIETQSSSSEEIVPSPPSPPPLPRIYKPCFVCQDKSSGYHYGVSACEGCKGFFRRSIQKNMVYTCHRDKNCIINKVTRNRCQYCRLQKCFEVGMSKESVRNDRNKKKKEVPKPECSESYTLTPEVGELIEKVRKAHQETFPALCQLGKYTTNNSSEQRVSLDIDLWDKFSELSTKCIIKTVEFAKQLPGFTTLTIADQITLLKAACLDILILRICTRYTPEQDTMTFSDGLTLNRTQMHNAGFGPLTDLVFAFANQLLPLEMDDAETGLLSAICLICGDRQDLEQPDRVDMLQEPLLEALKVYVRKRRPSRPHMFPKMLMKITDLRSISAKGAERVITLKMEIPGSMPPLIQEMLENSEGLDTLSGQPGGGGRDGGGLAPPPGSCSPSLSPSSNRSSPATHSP

In the case of `Cc1ccc(N=Nc2c(O)ccc3ccccc23)c(C)c1`, the compound was called inactive in assay [1], in [4], in assay [5], in assay [6], in assay [7] and in [8]. Besides, the compound was called inactive in assay [9], in [10], in [11], in assay [13], in assay [14] and in [15]. In addition, the result in [16], in assay [17], in [18] and in [19] was inactive. For the same compound, the AC50 in assay [2] was 360 nM (active); in assay [3], 5.87 µM (active); in [12] it was 5.07 µM (active).

Take `FC(F)=C(F)C(F)(F)C(F)(F)C(F)(F)C(F)F`: the compound was called inactive in assay [1], in [2], in assay [3], in [4], in assay [5] and in [6]. The outcome in [7], in [8], in assay [9], in [10], in assay [11] and in assay [12] was inactive. In addition, the compound was classed as inactive in [13], in assay [15], in [16], in [17], in assay [18] and in [20]. Besides, the result in assay [19] was inactive.

Take `O=C1c2ccccc2C(=O)c2c(O)c(O)cc(O)c21`: the result in assay [1], in assay [4], in assay [5], in assay [6], in [7] and in assay [9] was inactive. Also, the compound was called inactive in assay [10], in assay [11], in assay [13], in assay [14], in assay [15] and in [16]. Besides, the call in assay [17], in assay [18] and in assay [19] was inactive. The AC50 in assay [2] was 303 nM (active); in [3] it was 19.8 µM (active); in assay [8] it was 8.54 µM (active); in assay [12], 2.42 µM (active).

Regarding `O=C(O)CCC(F)(F)C(F)(F)C(F)(F)C(F)(F)C(F)(F)F`, the call in assay [1], in [2], in assay [3], in [4], in [5] and in assay [6] was inactive. For the same compound, the outcome in assay [7], in assay [8], in assay [9], in assay [10], in assay [11] and in [12] was inactive. In addition, the compound was called inactive in assay [13], in assay [14], in assay [15], in assay [16], in [17] and in assay [20]. In assay [19], the call was inactive.
